Measurements published in PubChem BioAssay.
Active and inactive are the calls of the source.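 The calls were made as follows, unless noted: active = inhibition above 20% together with a positive visual image hit; inconclusive = visual image hit but inhibition not above 20%; inactive = no visual image hit.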

Assay: inhibitors of TNFa-induced NFkB p65 translocation, primary screen, imaging, HUVEC, MLSMR starter and 10KST1 sets (AID 438);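 also: compound added about 3h40 before a 20 min TNFalpha stimulation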;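 as to inhibition: signal is the nuclear over cytoplasmic p65 intensity ratio per well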
Settings: HUVEC TNFa-induced p65 nuclear translocation; cell count: measured here: nuclei count (cytotoxicity indicator), at 2.08 µM; inhibition: at 2 µM, stronger effect = higher value, 0% TNFa-plus-vehicle, 100% no-TNFa wells

Row | Structure (SMILES) | inhibition | cell count
1 | CC(=O)Nc1cc2c(nc1C)nc(C)n2Cc1ccc(Br)cc1 | -1.6% (inactive) | 419
2 | COc1ccc(C(C)N2CC34C=CC(O3)C(C(=O)OCC(C)C)C4C2=O)cc1 (stereo not given) | 9.1% (inactive) | 589
3 | COc1ccc2nc3oc(C(=O)NC4CCN(Cc5ccccc5)CC4)cc3cc2c1 | -1.3% (inactive) | 237
4 | CN(C)c1ccc(-c2nn3c(-c4ccc(Cl)cc4Cl)nnc3s2)cc1 | 2.6% (inactive) | 321
5 | COc1ccc(S(=O)(=O)NC(C)C(=O)Nc2cccc(C(C)=O)c2)cc1 (stereo not given) | 2.4% (inactive) | 255
6 | O=C(Nc1cccc2ccccc12)N1CCN(c2ccccc2)CC1 | -6.4% (inactive) | 767
7 | O=c1ccc2cc3c([nH]c4ccc(Br)cc43)oc-2c1O | 4.7% (inactive) | 447
8 | CCCCSc1cc(C)nc2ncnn12 | -4% (inactive) | 416
9 | CCN1C(=O)CC(N2CCC(Nc3ccc(F)cc3)CC2)C1=O (stereo not given) | -9.7% (inactive) | 559
10 | CCOc1ccccc1NC(=O)CCSc1nc2n[nH]c(C)c2c(=N)n1-c1ccccc1Cl | -10.2% (inactive) | 621
11 | c1ccc(-n2c(Sc3cnccn3)nnc2-c2cccs2)cc1 | -24.6% (inactive) | 362
12 | C=C(C)Cn1c(N2CC(C)CC(C)C2)nc2c1c(=O)[nH]c(=O)n2C (stereo not given) | -8% (inactive) | 616
13 | CCC1(C(=O)OC)NC(c2cccc(F)c2)C2C(=O)N(C)C(=O)C21 (stereo not given) | -1.8% (inactive) | 715
14 | Cc1ccccc1-n1c(SCc2c(C)noc2C)nnc1-c1ccncc1 | -2.4% (inactive) | 741
15 | COC(=O)C1=C(C)n2nnnc2NC1c1ccc(Cl)cc1 (stereo not given) | 3.6% (inactive) | 340
16 | CCc1ccc(C2CC(c3ccccc3)n3ncnc3N2)cc1 (stereo not given) | 1.1% (inactive) | 626
17 | CCN(C(=O)c1cn(C)c(=O)c2cc(OC)c(OC)cc12)c1ccccc1C | 0.3% (inactive) | 175
18 | COc1ccccc1-n1c(C)nnc1SCC(=O)Nc1cccc(C(C)=O)c1 | 4.3% (inactive) | 388
19 | O=C(Nc1ccc(N2CCOCC2)c(Cl)c1)c1ccc(Br)o1 | 8.2% (inactive) | 708
20 | Cc1cccc(-n2c(=O)cc(N3CCN(c4ccc(F)cc4)CC3)[nH]c2=O)c1 | 0% (inactive) | 605

Row | Structure (SMILES) | inhibition | cell count
21 | N#CCCN1CCN(S(=O)(=O)c2ccc(S(=O)(=O)NC3CCCC3)cc2)CC1 | -10% (inactive) | 689
22 | O=C(c1ccccc1Br)N1CCN(c2ccccc2)CC1 | 1.2% (inactive) | 619
23 | O=C(Cc1cccs1)NCc1ccc(F)cc1 | 2.4% (inactive) | 458
24 | CCn1c(SCC(=O)NC)nnc1C(C)C | -11.9% (inactive) | 718
25 | O=C(C1CCC(N2C(=O)C3CC=CCC3C2=O)CC1)N1CCCCC1 (stereo not given) | 22.4% (active) | 257
26 | O=C1CC(c2ccccc2)Cc2nc(N3CCc4ccccc43)ncc21 (stereo not given) | 1.2% (inactive) | 403
27 | Cc1nc2cc(Cl)ccc2n1CCO | 6.1% (inactive) | 404
28 | O=C(CCCc1cccs1)Nc1nc2c(s1)CCCC2 | 9.3% (inactive) | 613
29 | O=C(CN1C(=O)CCS(=O)(=O)c2ccccc21)NCc1ccc(F)cc1 | -7.7% (inactive) | 529
30 | CCN1C(=O)c2cccc3c(NC(=O)c4ccc(S(=O)(=O)N(C)C)cc4)ccc1c23 | -7.9% (inactive) | 323
31 | Cc1oc(-c2cccc(Cl)c2)nc1CN1CCC(C(=O)N2CCN(c3ccccc3F)CC2)CC1 | -0.6% (inactive) | 780
32 | C=CCOc1ccc(/C=N/n2cncn2)cc1OC | -8.8% (inactive) | 517
33 | Cc1ccc(-c2csc3ncn(-n4c(C)ccc4C)c(=O)c23)o1 | 6.1% (inactive) | 575
34 | c1ccc2c(c1)CNC1(CCCCC1)C2 | -3.4% (inactive) | 362
35 | COc1cc(C2CC(=O)NC3=C2C(=O)CC(C)(C)C3)ccc1O (stereo not given) | -2.2% (inactive) | 380
36 | c1cncc(-c2nnc3n2N=C(c2cccs2)CS3)c1 | 4.8% (inactive) | 523
37 | COC(=O)CCn1nnc(-c2cccs2)n1 | -6.8% (inactive) | 547
38 | O=C(CCn1c(=O)sc2ccccc21)Nc1nccs1 | -22.3% (inactive) | 575
39 | COc1ccc(N(CC(=O)O)S(=O)(=O)c2ccc(OC)c(OC)c2)cc1 | -2.1% (inactive) | 501
40 | CCC(C)NC(=O)C1c2cc(OC)c(OC)cc2C(=O)N(C)C1c1ccc(OC)cc1 (stereo not given) | -0.3% (inactive) | 455

Assay: inhibitors of mutant huntingtin aggregation, primary screen, imaging, exon1htt(103Q)mCFP cells, high-content imaging (AID 483;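 active = visual image review flags a hit and inhibition of aggregation exceeds 20%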;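 also: compound exposure lasted 3 days before fixation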;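 as to nuclei count: percent of the per-plate median nuclei count of sample wells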)
Settings: exon1htt(103Q)mCFP cell line, aggregate imaging, at 2 µM; inhibition of aggregation: stronger effect = higher value; nuclei count: measured here: cell count, toxicity

Row | Structure (SMILES) | nuclei count [%] | inhibition of aggregation
41 | CC(=O)Nc1cc2c(nc1C)nc(C)n2Cc1ccc(Br)cc1 | 92 | 7.8% (inactive)
42 | COc1ccc(C(C)N2CC34C=CC(O3)C(C(=O)OCC(C)C)C4C2=O)cc1 (stereo not given) | 75.7 | 3.8% (inactive)
43 | COc1ccc2nc3oc(C(=O)NC4CCN(Cc5ccccc5)CC4)cc3cc2c1 | 107 | -19% (inactive)
44 | CN(C)c1ccc(-c2nn3c(-c4ccc(Cl)cc4Cl)nnc3s2)cc1 | 98.2 | -10.5% (inactive)
45 | COc1ccc(S(=O)(=O)NC(C)C(=O)Nc2cccc(C(C)=O)c2)cc1 (stereo not given) | 97.3 | 14.5% (inactive)
46 | O=C(Nc1cccc2ccccc12)N1CCN(c2ccccc2)CC1 | 94.9 | 26.6% (inactive)
47 | O=c1ccc2cc3c([nH]c4ccc(Br)cc43)oc-2c1O | 111 | -0.5% (inactive)
48 | CCCCSc1cc(C)nc2ncnn12 | 117 | -3.2% (inactive)
49 | CCN1C(=O)CC(N2CCC(Nc3ccc(F)cc3)CC2)C1=O (stereo not given) | 57.1 | 6.4% (inactive)
50 | CCOc1ccccc1NC(=O)CCSc1nc2n[nH]c(C)c2c(=N)n1-c1ccccc1Cl | 77.9 | -22.3% (inactive)
51 | c1ccc(-n2c(Sc3cnccn3)nnc2-c2cccs2)cc1 | 100 | 2.4% (inactive)
52 | C=C(C)Cn1c(N2CC(C)CC(C)C2)nc2c1c(=O)[nH]c(=O)n2C (stereo not given) | 104 | -2.3% (inactive)
53 | CCC1(C(=O)OC)NC(c2cccc(F)c2)C2C(=O)N(C)C(=O)C21 (stereo not given) | 101 | 11.4% (inactive)
54 | Cc1ccccc1-n1c(SCc2c(C)noc2C)nnc1-c1ccncc1 | 103 | -10.7% (inactive)
55 | COC(=O)C1=C(C)n2nnnc2NC1c1ccc(Cl)cc1 (stereo not given) | 99.4 | -8.8% (inactive)
56 | CCc1ccc(C2CC(c3ccccc3)n3ncnc3N2)cc1 (stereo not given) | 72 | 25.1% (inactive)
57 | CCN(C(=O)c1cn(C)c(=O)c2cc(OC)c(OC)cc12)c1ccccc1C | 94.1 | 12.8% (inactive)
58 | COc1ccccc1-n1c(C)nnc1SCC(=O)Nc1cccc(C(C)=O)c1 | 104 | 3.5% (inactive)
59 | O=C(Nc1ccc(N2CCOCC2)c(Cl)c1)c1ccc(Br)o1 | 103 | 4.4% (inactive)
60 | Cc1cccc(-n2c(=O)cc(N3CCN(c4ccc(F)cc4)CC3)[nH]c2=O)c1 | 50.1 | 15.8% (inactive)

Row | Structure (SMILES) | nuclei count [%] | inhibition of aggregation
61 | N#CCCN1CCN(S(=O)(=O)c2ccc(S(=O)(=O)NC3CCCC3)cc2)CC1 | 126 | -6.8% (inactive)
62 | O=C(c1ccccc1Br)N1CCN(c2ccccc2)CC1 | 100 | -1.6% (inactive)
63 | O=C(Cc1cccs1)NCc1ccc(F)cc1 | 107 | 10.1% (inactive)
64 | CCn1c(SCC(=O)NC)nnc1C(C)C | 99.7 | -4.5% (inactive)
65 | O=C(C1CCC(N2C(=O)C3CC=CCC3C2=O)CC1)N1CCCCC1 (stereo not given) | 80.1 | 7.8% (inactive)
66 | O=C1CC(c2ccccc2)Cc2nc(N3CCc4ccccc43)ncc21 (stereo not given) | 95.7 | -14.1% (inactive)
67 | Cc1nc2cc(Cl)ccc2n1CCO | 104 | -6.3% (inactive)
68 | O=C(CCCc1cccs1)Nc1nc2c(s1)CCCC2 | 102 | -20.4% (inactive)
69 | O=C(CN1C(=O)CCS(=O)(=O)c2ccccc21)NCc1ccc(F)cc1 | 95.8 | 13.4% (inactive)
70 | CCN1C(=O)c2cccc3c(NC(=O)c4ccc(S(=O)(=O)N(C)C)cc4)ccc1c23 | 109 | -2.1% (inactive)
71 | Cc1oc(-c2cccc(Cl)c2)nc1CN1CCC(C(=O)N2CCN(c3ccccc3F)CC2)CC1 | 77.7 | -4% (inactive)
72 | C=CCOc1ccc(/C=N/n2cncn2)cc1OC | 76.3 | 23.9% (inactive)
73 | Cc1ccc(-c2csc3ncn(-n4c(C)ccc4C)c(=O)c23)o1 | 82.8 | -0.6% (inactive)
74 | c1ccc2c(c1)CNC1(CCCCC1)C2 | 114 | 13% (inactive)
75 | COc1cc(C2CC(=O)NC3=C2C(=O)CC(C)(C)C3)ccc1O (stereo not given) | 101 | 6.5% (inactive)
76 | c1cncc(-c2nnc3n2N=C(c2cccs2)CS3)c1 | 96.4 | 7.7% (inactive)
77 | COC(=O)CCn1nnc(-c2cccs2)n1 | 110 | 7.6% (inactive)
78 | O=C(CCn1c(=O)sc2ccccc21)Nc1nccs1 | 65.7 | 4.1% (inactive)
79 | COc1ccc(N(CC(=O)O)S(=O)(=O)c2ccc(OC)c(OC)c2)cc1 | 99 | -12.1% (inactive)
80 | CCC(C)NC(=O)C1c2cc(OC)c(OC)cc2C(=O)N(C)C1c1ccc(OC)cc1 (stereo not given) | 100 | 7.3% (inactive)
